# Source: paper PMC7862700, “An all-to-all approach to the identification of sequence-specific readers for epigenetic DNA modifications on cytosine”
# Legend:
# Test in all cases: DAPPL (digital affinity profiling via proximity ligation, sequencing); 10 mM Tris-HCl pH 7.5, 50 mM NaCl, 1 mM DTT, 4% glycerol, room temperature, 30 min; GST-TFs on glutathione beads, 16-mer random dsDNA library, 0.1% formaldehyde crosslink after washing; high values mean tight binding
# [1] = target: T1, FEV (Homo sapiens, UniProt Q99581 1-238); settings: protein: recombinant; tags: N-terminal GST; dsDNA, one strand shown
# T1 sequence: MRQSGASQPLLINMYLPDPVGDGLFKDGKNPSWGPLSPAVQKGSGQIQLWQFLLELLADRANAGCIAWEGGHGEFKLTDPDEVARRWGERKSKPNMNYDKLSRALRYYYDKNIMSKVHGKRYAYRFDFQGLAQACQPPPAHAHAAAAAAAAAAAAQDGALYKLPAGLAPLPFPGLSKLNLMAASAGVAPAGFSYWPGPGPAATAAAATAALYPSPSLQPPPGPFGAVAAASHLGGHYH
# In short: (§1)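 After expression in yeast as GST fusions, human transcription factors were bound to glutathione beads, DNA-barcoded and mixed with a tag-only sample. The pools were incubated with 200 nmole of a 16-mer random double-stranded DNA library in Tris/NaCl/DTT/glycerol buffer (30 min, room temperature), washed and crosslinked with 0.1% formaldehyde. Proximity ligation with BsaI/T4 ligase ran for 1 h at 37 °C, before PCR amplification and sequencing on an Illumina NextSeq500. Binding signal is a hexamer's read frequency for a factor divided by its frequency for the tag-only sample.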
# [2] = target: ETV5 (Homo sapiens, UniProt P41161 1-510); settings: protein: recombinant; tags: N-terminal GST; dsDNA, one strand shown
# Sequence of ETV5 (P41161 whole entry): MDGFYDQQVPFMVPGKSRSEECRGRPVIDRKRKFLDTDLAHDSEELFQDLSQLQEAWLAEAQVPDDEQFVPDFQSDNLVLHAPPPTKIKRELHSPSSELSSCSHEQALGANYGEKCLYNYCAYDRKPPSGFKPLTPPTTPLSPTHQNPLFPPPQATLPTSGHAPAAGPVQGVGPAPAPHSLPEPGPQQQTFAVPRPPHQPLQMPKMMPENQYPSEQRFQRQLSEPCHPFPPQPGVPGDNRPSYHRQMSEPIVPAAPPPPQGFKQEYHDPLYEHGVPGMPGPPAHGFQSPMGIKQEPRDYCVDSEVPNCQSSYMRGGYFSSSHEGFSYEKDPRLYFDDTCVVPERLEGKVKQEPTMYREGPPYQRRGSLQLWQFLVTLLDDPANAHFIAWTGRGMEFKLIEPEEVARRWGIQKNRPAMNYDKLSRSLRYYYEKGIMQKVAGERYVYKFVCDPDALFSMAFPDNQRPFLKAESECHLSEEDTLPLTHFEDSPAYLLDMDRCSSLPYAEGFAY
# In short: as §1
# [3] = target: HSF1 (Homo sapiens, UniProt Q00613 1-529); settings: protein: recombinant; tags: N-terminal GST; chain copies: 3; dsDNA, one strand shown
# Sequence of HSF1 (Q00613 whole entry): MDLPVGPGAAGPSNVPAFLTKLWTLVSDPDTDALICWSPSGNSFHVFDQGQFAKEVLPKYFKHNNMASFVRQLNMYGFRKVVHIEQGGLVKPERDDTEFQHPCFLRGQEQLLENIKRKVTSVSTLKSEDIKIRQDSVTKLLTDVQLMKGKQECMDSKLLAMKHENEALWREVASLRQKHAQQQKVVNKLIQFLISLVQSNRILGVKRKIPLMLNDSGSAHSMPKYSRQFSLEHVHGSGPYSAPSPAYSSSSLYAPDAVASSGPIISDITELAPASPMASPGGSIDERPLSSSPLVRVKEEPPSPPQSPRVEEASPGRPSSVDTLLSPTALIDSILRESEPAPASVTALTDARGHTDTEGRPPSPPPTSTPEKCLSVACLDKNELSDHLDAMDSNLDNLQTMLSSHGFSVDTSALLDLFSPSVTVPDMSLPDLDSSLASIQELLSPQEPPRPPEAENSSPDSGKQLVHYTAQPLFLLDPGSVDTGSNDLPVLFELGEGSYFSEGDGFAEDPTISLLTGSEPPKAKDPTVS
# In short: as §1
# [4] = target: T2, SPIC (Homo sapiens, UniProt Q8N5J4 1-248); settings: protein: recombinant; tags: N-terminal GST; dsDNA, one strand shown
# T2 sequence: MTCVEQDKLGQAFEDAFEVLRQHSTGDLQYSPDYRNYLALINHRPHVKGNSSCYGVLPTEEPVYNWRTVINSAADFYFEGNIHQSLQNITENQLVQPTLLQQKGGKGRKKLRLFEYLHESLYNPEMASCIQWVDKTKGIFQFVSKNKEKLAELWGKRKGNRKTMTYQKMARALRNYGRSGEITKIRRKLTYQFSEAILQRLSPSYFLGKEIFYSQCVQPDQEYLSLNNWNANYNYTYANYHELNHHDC
# In short: as §1
# [5] = target: ELF4 (Homo sapiens, UniProt Q99607 1-663); settings: protein: recombinant; tags: N-terminal GST; dsDNA, one strand shown
# Sequence of ELF4 (Q99607 whole entry): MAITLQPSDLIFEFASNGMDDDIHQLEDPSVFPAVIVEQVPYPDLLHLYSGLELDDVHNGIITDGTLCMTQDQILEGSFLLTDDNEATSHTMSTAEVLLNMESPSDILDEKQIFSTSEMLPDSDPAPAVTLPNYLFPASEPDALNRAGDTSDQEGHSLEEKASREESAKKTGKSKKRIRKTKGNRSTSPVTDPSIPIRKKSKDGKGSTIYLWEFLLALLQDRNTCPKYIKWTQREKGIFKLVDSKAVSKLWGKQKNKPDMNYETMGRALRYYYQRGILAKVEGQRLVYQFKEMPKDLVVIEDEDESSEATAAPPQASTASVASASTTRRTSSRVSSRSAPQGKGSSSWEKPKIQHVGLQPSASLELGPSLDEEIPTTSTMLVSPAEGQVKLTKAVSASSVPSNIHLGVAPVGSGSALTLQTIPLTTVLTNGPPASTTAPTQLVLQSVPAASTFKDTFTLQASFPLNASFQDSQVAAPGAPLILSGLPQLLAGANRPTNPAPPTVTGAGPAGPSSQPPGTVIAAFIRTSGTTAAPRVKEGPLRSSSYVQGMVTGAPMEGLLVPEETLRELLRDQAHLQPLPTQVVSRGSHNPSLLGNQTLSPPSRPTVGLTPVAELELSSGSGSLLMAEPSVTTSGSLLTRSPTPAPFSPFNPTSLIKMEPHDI
# In short: as §1
# [6] = target: T3, ELK4 (Homo sapiens, UniProt P28324-2 1-405); settings: protein: recombinant; tags: N-terminal GST; dsDNA, one strand shown
# T3 sequence: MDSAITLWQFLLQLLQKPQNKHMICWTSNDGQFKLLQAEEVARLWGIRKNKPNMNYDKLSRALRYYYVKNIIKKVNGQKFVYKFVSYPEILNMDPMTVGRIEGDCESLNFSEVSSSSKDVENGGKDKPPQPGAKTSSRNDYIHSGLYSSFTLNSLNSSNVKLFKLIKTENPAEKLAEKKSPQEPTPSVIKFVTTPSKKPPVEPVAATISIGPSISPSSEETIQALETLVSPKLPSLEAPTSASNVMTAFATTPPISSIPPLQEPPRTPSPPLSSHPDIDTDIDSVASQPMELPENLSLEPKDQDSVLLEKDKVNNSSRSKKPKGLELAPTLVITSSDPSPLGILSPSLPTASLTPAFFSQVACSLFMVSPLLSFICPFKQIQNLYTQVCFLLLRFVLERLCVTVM
# In short: as §1
# [7] = target: T4, ETV2 (Homo sapiens, UniProt O00321 1-342); settings: protein: recombinant; tags: N-terminal GST; dsDNA, one strand shown
# T4 sequence: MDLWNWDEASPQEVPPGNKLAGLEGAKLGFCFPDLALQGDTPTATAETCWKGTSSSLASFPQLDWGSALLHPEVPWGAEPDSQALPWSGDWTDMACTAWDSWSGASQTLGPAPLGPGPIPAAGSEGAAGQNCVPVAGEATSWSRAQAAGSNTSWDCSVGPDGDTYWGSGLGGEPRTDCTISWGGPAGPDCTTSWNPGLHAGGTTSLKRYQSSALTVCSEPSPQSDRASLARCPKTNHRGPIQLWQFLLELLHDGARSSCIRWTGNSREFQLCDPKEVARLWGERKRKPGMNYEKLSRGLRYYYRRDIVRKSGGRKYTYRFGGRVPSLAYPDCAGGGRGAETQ
# In short: as §1
# [8] = target: T5, ELF3 (Homo sapiens, UniProt P78545 1-371); settings: protein: recombinant; tags: N-terminal GST; dsDNA, one strand shown
# T5 sequence: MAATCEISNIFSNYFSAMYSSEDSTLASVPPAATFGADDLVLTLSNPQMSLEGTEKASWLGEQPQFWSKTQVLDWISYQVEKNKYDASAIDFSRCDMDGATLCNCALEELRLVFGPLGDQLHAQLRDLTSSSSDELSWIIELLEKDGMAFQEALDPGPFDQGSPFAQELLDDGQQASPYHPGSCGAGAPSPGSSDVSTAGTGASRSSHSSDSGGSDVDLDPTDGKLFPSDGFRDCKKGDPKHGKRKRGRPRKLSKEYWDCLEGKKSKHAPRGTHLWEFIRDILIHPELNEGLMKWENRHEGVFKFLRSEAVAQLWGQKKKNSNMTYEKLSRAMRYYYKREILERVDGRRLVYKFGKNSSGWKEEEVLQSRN
# In short: as §1
# [9] = target: CRX (Homo sapiens, UniProt O43186 1-299); settings: protein: recombinant; tags: N-terminal GST; dsDNA, one strand shown
# Sequence of CRX (O43186 whole entry): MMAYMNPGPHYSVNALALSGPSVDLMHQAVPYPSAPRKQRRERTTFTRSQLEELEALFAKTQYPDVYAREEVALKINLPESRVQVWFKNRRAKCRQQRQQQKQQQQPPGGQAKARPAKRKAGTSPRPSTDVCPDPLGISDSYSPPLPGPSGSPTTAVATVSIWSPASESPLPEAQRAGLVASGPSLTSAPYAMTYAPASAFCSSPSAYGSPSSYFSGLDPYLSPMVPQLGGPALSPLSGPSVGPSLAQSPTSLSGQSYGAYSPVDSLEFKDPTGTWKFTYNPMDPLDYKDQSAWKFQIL
# In short: as §1
# [10] = target: ETV1 (Homo sapiens, UniProt P50549 1-477); settings: protein: recombinant; tags: N-terminal GST; dsDNA, one strand shown
# Sequence of ETV1 (P50549 whole entry): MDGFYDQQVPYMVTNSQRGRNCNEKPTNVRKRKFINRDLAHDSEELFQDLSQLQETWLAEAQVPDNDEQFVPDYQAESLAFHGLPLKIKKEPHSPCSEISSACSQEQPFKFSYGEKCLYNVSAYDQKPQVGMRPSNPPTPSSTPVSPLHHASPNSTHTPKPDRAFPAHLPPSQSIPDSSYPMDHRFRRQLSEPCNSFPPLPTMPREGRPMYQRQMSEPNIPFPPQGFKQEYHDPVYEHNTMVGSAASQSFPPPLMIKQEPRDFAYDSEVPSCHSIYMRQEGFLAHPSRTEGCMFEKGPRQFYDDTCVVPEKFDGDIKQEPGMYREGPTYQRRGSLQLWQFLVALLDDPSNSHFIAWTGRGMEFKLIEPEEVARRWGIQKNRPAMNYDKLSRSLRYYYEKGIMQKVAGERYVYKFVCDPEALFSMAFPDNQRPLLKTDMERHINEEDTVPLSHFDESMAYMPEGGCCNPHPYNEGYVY
# In short: as §1
Sequence,binding signal [1],binding signal [2],binding signal [3],binding signal [4],binding signal [5],binding signal [6],binding signal [7],binding signal [8],binding signal [9],binding signal [10]
GATTTT,"1.09 fold enrichment (6-mer frequency, TF over GST control)","1.1 fold enrichment (6-mer frequency, TF over GST control)","1.45 fold enrichment (6-mer frequency, TF over GST control)","1.14 fold enrichment (6-mer frequency, TF over GST control)","1.15 fold enrichment (6-mer frequency, TF over GST control)","1.24 fold enrichment (6-mer frequency, TF over GST control)","1.12 fold enrichment (6-mer frequency, TF over GST control)","1.14 fold enrichment (6-mer frequency, TF over GST control)","1.72 fold enrichment (6-mer frequency, TF over GST control)","1.17 fold enrichment (6-mer frequency, TF over GST control)"
TATCAT,"1.16 fold enrichment (6-mer frequency, TF over GST control)","1.07 fold enrichment (6-mer frequency, TF over GST control)","1.16 fold enrichment (6-mer frequency, TF over GST control)","1.25 fold enrichment (6-mer frequency, TF over GST control)","1.21 fold enrichment (6-mer frequency, TF over GST control)","1.16 fold enrichment (6-mer frequency, TF over GST control)","1.24 fold enrichment (6-mer frequency, TF over GST control)","1.11 fold enrichment (6-mer frequency, TF over GST control)","1.41 fold enrichment (6-mer frequency, TF over GST control)","1.13 fold enrichment (6-mer frequency, TF over GST control)"
CCGTTT,"1.48 fold enrichment (6-mer frequency, TF over GST control)","1.44 fold enrichment (6-mer frequency, TF over GST control)","1.12 fold enrichment (6-mer frequency, TF over GST control)","1.44 fold enrichment (6-mer frequency, TF over GST control)","1.36 fold enrichment (6-mer frequency, TF over GST control)","1.33 fold enrichment (6-mer frequency, TF over GST control)","1.31 fold enrichment (6-mer frequency, TF over GST control)","1.44 fold enrichment (6-mer frequency, TF over GST control)","1.06 fold enrichment (6-mer frequency, TF over GST control)","1.38 fold enrichment (6-mer frequency, TF over GST control)"
TTAACT,"1.25 fold enrichment (6-mer frequency, TF over GST control)","1.2 fold enrichment (6-mer frequency, TF over GST control)","1.79 fold enrichment (6-mer frequency, TF over GST control)","1.36 fold enrichment (6-mer frequency, TF over GST control)","1.23 fold enrichment (6-mer frequency, TF over GST control)","1.2 fold enrichment (6-mer frequency, TF over GST control)","1.17 fold enrichment (6-mer frequency, TF over GST control)","1.21 fold enrichment (6-mer frequency, TF over GST control)","2.72 fold enrichment (6-mer frequency, TF over GST control)","1.16 fold enrichment (6-mer frequency, TF over GST control)"
GTATCT,"1.14 fold enrichment (6-mer frequency, TF over GST control)","1.11 fold enrichment (6-mer frequency, TF over GST control)","1.15 fold enrichment (6-mer frequency, TF over GST control)","1.15 fold enrichment (6-mer frequency, TF over GST control)","1.14 fold enrichment (6-mer frequency, TF over GST control)","1.22 fold enrichment (6-mer frequency, TF over GST control)","1.23 fold enrichment (6-mer frequency, TF over GST control)","1.26 fold enrichment (6-mer frequency, TF over GST control)","1.02 fold enrichment (6-mer frequency, TF over GST control)","1.15 fold enrichment (6-mer frequency, TF over GST control)"
TCTTTG,"1.09 fold enrichment (6-mer frequency, TF over GST control)","1.16 fold enrichment (6-mer frequency, TF over GST control)","1.24 fold enrichment (6-mer frequency, TF over GST control)","1.13 fold enrichment (6-mer frequency, TF over GST control)","1.17 fold enrichment (6-mer frequency, TF over GST control)","1.2 fold enrichment (6-mer frequency, TF over GST control)","1.05 fold enrichment (6-mer frequency, TF over GST control)","1.18 fold enrichment (6-mer frequency, TF over GST control)","1.27 fold enrichment (6-mer frequency, TF over GST control)","1.1 fold enrichment (6-mer frequency, TF over GST control)"
CTAGTT,"1.23 fold enrichment (6-mer frequency, TF over GST control)","1.31 fold enrichment (6-mer frequency, TF over GST control)","1.51 fold enrichment (6-mer frequency, TF over GST control)","1.47 fold enrichment (6-mer frequency, TF over GST control)","1.35 fold enrichment (6-mer frequency, TF over GST control)","1.54 fold enrichment (6-mer frequency, TF over GST control)","1.32 fold enrichment (6-mer frequency, TF over GST control)","1.38 fold enrichment (6-mer frequency, TF over GST control)","1.16 fold enrichment (6-mer frequency, TF over GST control)","1.35 fold enrichment (6-mer frequency, TF over GST control)"
TCTTAG,"1.16 fold enrichment (6-mer frequency, TF over GST control)","1.21 fold enrichment (6-mer frequency, TF over GST control)","1.5 fold enrichment (6-mer frequency, TF over GST control)","1.36 fold enrichment (6-mer frequency, TF over GST control)","1.3 fold enrichment (6-mer frequency, TF over GST control)","1.21 fold enrichment (6-mer frequency, TF over GST control)","1.26 fold enrichment (6-mer frequency, TF over GST control)","1.29 fold enrichment (6-mer frequency, TF over GST control)","1.86 fold enrichment (6-mer frequency, TF over GST control)","1.25 fold enrichment (6-mer frequency, TF over GST control)"
